# p53 reactivator: qHTS assay for re-activators of p53 using a Luc reporter. H1299 p53-A138V BP100-luciferase reporter, luminescence, 24 h. Potency, µM (titrated, usually from 92.2 µM), for inactives: top-dose activity change, positive = activation, usual class: activators. 320,000 compounds, 0.063% hits; further: % of control where 0% means no effect; nearly all actives have a fitted effect of over 45% in size
#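 H1299 (p53-null), stable ts p53-A138V + BP100-Luc; 1000 cells/well, Opti-MEM/10% FBS; cpd 4 pt, 1:5; 24 h, 37 deg C, 5% CO2; detection reagent 10 min RT; luminescence.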
# ClpP mod: qHTS Assay for Activators of ClpP | Potency, µM (series often up to 57.5 µM), inactives show at the top dose activity change, negative = active | ATP-dependent Clp protease proteolytic subunit (Bacillus subtilis (strain 168)), P80244 | 340,000 compounds, 1.9% hits | purified B. subtilis ClpP, FRET peptide cleavage, 20 min; active means well fitted falling curve with a large enough effect; inconclusive means small, poorly fitted or top-dose-only effect; inactive means no such curve, though single readings can be large or run the other way; further: the source files actives as falling curves though it sought activators and does not explain the sign; nearly all actives have a fitted effect of over 65% in size
#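 FRET quenching reversal measured ClpP activation: 10 microg/mL B. subtilis ClpP at pH 8 with the FRET-FV decapeptide, read at 430 nm after 320 nm excitation. The 20-min minus 0-min signal was scaled between DMSO/no-enzyme wells and ADEP (5.8 microM final).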
# USP2a inh: qHTS Assay for Inhibitors of Ubiquitin-specific Protease USP2a Using CHOP2 as the Reporter. USP2 core, Ub-CHOP2 coupled fluorogenic reporter, 485/531. Ubiquitin carboxyl-terminal hydrolase 2 (Homo sapiens), O75604. 330,000 compounds, 0.01% hits. Potency, µM (top dose mostly 38.3 µM), inactives show top-dose activity change, negative = inhibition, usual class: inhibitors;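 further: plate controls were DMSO wells for no effect and full inhibition by NEM control for full effect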
# Target sequence (O75604 whole entry, looked up): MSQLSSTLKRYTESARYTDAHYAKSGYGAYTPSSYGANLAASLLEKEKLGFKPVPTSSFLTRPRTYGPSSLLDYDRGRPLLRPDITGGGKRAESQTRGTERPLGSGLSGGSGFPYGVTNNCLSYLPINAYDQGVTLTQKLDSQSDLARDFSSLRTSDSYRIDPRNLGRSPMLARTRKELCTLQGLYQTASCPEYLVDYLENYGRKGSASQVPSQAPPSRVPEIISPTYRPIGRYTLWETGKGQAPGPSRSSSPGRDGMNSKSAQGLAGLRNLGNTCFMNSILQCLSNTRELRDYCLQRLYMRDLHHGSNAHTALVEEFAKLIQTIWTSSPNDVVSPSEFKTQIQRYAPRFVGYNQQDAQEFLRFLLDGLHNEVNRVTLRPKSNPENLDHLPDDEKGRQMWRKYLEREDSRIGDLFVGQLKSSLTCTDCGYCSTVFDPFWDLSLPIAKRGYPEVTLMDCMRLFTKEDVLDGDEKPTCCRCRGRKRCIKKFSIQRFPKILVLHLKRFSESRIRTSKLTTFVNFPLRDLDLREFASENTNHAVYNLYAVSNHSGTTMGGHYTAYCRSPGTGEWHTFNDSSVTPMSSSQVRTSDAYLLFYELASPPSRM
#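 USP2 core (10nM final) preincubated 30min RT with compound in 20mM Tris-HCl pH 8.0, 2mM CaCl2, 2mM beta-mercaptoethanol, 0.05% CHAPS; 25nM Ub-CHOP2 plus 25nM reporter substrate added, fluorescence (Ex485/Em531) read after 60min.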
# Integrin act MD: qHTS for Activators of Integrin-Mediated Alleviation for Muscular Dystrophy. 350,000 compounds, 0.064% hits. alpha7betagal myoblasts, beta-gal FDG fluorescence, 48 h. Potency, µM (series often up to 38.3 µM), for inactives: at the highest dose activation, most hits filed as activators;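 further: 100% = response of the positive control SU9516; nearly all actives have a fitted effect of over 60% in size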
#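 alpha7betagal+/- myoblasts (passage 13, 250/well) treated 48 h at 37C with compounds at 1:260 dilution of DMSO stock. Lysed, then beta-galactosidase activity read as FDG fluorescence (ex 480/em 540) after 30 min, with pre-read for autofluorescence.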
# Eya2 inh: qHTS Assay for Inhibitors of the Phosphatase Activity of Eya2; AID 488837, 2010; Potency, µM (top dose mostly 76.9 µM), inactives show at the top dose activity, negative = inhibition, usual class: inhibitors; Protein phosphatase EYA2 (Homo sapiens), O00167; recombinant Eya2, OMFP fluorescence dephosphorylation (OMFP is methylfluorescein phosphate); 330,000 compounds, 0.006% hits; further: on the % scale 0 is the no-effect control and ±100 the full control effect
#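 Eya2 protein (added as 0.2 uM solution) was preincubated with compound for 10 min at ambient temperature in 50 mM HEPES pH 7.5, 50 mM NaCl, 5 uM MgCl2, 0.05% BSA, 1 mM DTT. OMFP (added at 50 uM) then reacted 10 min; fluorescence read at 485/525 nm.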
# MmCpn inh: Inhibitors of TCP-1 ring complex (TRiC) of Methanococcus maripaludis (MmCpn): qHTS. Potency, µM (series often up to 76.9 µM), inactives show at the top dose activity, negative = inhibition, actives largely listed as inhibitors. purified Mm-Cpn ATPase, ADP Transcreener TR-FRET. Chaperonin Mm-Cpn (Methanococcus maripaludis). 330,000 compounds, 0.031% hits; further: on the % scale 0 is the no-effect control and ±100 the full control effect; nearly all actives have a fitted effect of over 80% in size
#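 Inhibition of chaperonin ATP hydrolysis is measured as reduced ADP production, detected by competitive TR-FRET in which signal falls with ADP. Final enzyme 25 nM and ATP 10 uM, reacted 30 min at 37°C.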
# * hit, by the source's call; ? = inconclusive; · = no result given; [ ] = dose if it differs, or a comment. The entries come from a sample that favours hits as a whole. Unless noted, the call rests on the fitted dose curve; in most records, active means well fitted curve in the direction sought with a large enough effect; inconclusive means small, poorly fitted or top-dose-only effect, or another doubt; inactive means no such curve, though single readings can be large; an effect the other way counts as inactive or inconclusive. Potency means the concentration at half of the fitted maximal effect.
SMILES,p53 reactivator,ClpP mod,USP2a inh,Integrin act MD,Eya2 inh,MmCpn inh
COc1cccc(/C=N/NC(=O)CCc2n[nH]c(=O)[nH]c2=O)c1O,?,10µM*,1.9%,28.9%,-16.8%,2.3%
O=C(C1COc2ccccc2O1)N1CCOCC1 (centres undefined),11.7%,15.8µM*,3.7%,0.4%,-2.6%,-4.7%
COc1ccc(-n2nc3c(N4CCCC(C(=O)NCc5ccccc5C)C4)nnc(C)c3c2C)cc1 (centres undefined),·,28.2µM*,-3.5%,·,-13.8%,0.8%
CN1CCN(CCCNC(=O)Nc2cccc3ccccc23)CC1,16.9%,15.8µM*,-4.5%,8.7%,2.5%,0.7%
COc1ccccc1CNC(=O)C1CCCN(c2nc3ccccc3n3cccc23)C1 (centres undefined),·,12.6µM*,·,·,·,·
CN(CC(=O)N1CCN(c2ccccn2)CC1)S(=O)(=O)c1ccccc1,10.7%,31.6µM*,3.9%,0.3%,5.5%,-4.0%
CCOC(=O)C1(Cc2cccc(Cl)c2)CCCN(C(=O)c2cnn(CC)c2)C1 (centres undefined),·,31.6µM*,1.7%,-12.2%,12.7%,-2.0%
OCc1cn(-c2ccccc2)nc1-c1ccc(-c2nn(-c3ccccc3)cc2CO)cc1,1.9%,28.2µM*,-2.7%,-0.2%,-3.4%,-12.0%
COc1cc(Cl)c(NS(=O)(=O)c2ccc(-c3cnc(C4CC4)o3)cc2)c(OC)c1,·,-10.3%,·,·,·,·
COc1ccc(S(=O)(=O)c2c(Nc3cccc(C)c3C)sc(C(=O)c3ccccc3)c2N)cc1,·,-24.3%,·,·,·,·
Cc1c2cnn(-c3ccccc3)c(=O)c2c(C)n1CC(=O)Nc1ccccc1Br,·,-5.2%,·,·,·,·
O=C(C1CCN(S(=O)(=O)Cc2ccccc2)CC1)N1CCN(c2cccc(C(F)(F)F)c2)CC1,·,0.6%,·,·,·,·
COc1cc2c(cc1NC(=S)Nc1cccc(C)c1)oc1ccccc12,12.4%,11.2µM*,1.0%,?,-6.8%,-4.0%
CCCOc1cccc(NC(=O)OC2CCN(C)CC2)c1,-8.7%,25.1µM*,-0.5%,15.2%,2.4%,1.3%
CCOc1cc(S(=O)(=O)NCCc2cccc(C)c2)c(OCC)cc1-n1cnnn1,-8.5%,31.6µM*,-5.1%,21.4%,-24.9%,0.7%
Cc1cccc(CS(=O)(=O)CC2Nc3ccc(C(=O)NCc4ccccc4Cl)cc3NC2=O)c1 (centres undefined),·,4.8%,·,·,·,·
CN(C)c1ccc(C=Nc2cnc3ccccc3c2)cc1,·,4.2%,·,·,·,·
N#Cc1ccccc1S(=O)(=O)N1CCN(C(=O)CN2CCCSc3ccccc32)CC1,10.4%,0.2%,-0.8%,3.6%,-8.4%,1.8%
Cc1ccc(S(=O)(=O)N(CC(=O)N/N=C\c2cccs2)c2cccc3cccnc23)cc1,-5.5%,-2.9%,0.5%,0.3%,8.0%,2.5%
C=CCC(CC=C)(CNC(=O)C(=O)Nc1ccc(C)cc1)c1ccccc1,·,2.0%,·,·,·,·
O=C(OCC#CCSc1nnc(-c2cccc3ccccc23)o1)c1ccco1,1.8%,28.2µM*,-10.3%,13.4%[7.66 µM],-0.9%,-9.2%
C#CCSc1nnc(-c2sc(-c3ccccc3)nc2C)n1C,-0.4%,17.8µM*,1.8%,-3.5%[7.66 µM],-1.6%,-1.9%
CC(C)N(Cc1ccccc1)C(=O)C1CCCN(c2ncnc3onc(-c4ccc(F)cc4)c23)C1 (centres undefined),·,-7.1%,·,·,·,·
COc1cccc(-n2c(SCC(=O)Nc3cc(C)on3)nc3c([nH]c4ccccc43)c2=O)c1,-9.6%,-21.2%,-8.7%,-8.0%,4.8%,-1.2%
CCOc1ccc(NC(=O)c2cnc(N3CCCCC3)c3ccccc23)cc1,·,-7.5%,·,·,·,·

# Compound activity from PubChem.
